# Hit rate of the full screen: of about 2,100 compounds, about 260 (12%) were called active. Not shown: some 58% with an inconclusive outcome. Calls come from the whole dose curve; as a rule, active = well fitted cell-killing curve with a large enough effect; inconclusive = small, poorly fitted or top-dose-only effect, or effect the other way; inactive = flat fitted curve, though single readings scatter. This is one part of the list.
# Assay: Viability Counterscreen for Confirmatory qHTS for Inhibitors of ATXN expression; note: nearly all actives have a fitted effect of over 50% in size
# Conditions: HEK-293 ATXN2-luc cells viability, CellTiter-Fluor, 24 h; activity change, negative = cytotoxicity: at the top concentration
# Summary of the method: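 Cells with an ATXN2-luciferase reporter were dosed in a dilution series for 24 h at 37 degrees C. Viability was read first with Gly-Phe-AFC at 25 uM final (fluorescence, ex 405/em 540), then SteadyGlo luminescence. Medium-only wells defined 100% inhibition.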
# Potency is the fitted concentration of half-maximal effect.
Structure (SMILES),"activity change, negative = cytotoxicity",Potency
CCN(CC)CCC(=O)Nc1cccc2c1C(=O)c1ccccc1C2=O,,3.16 µM (active)
O=C1C=Cc2cccc3ccc(O)c1c23,4.45% (inactive),
O=C(CCN1CCN(c2ccccc2)CC1)N/N=C/c1ccccc1O,-13.3% (inactive),
COc1cc2nc(CN(C)Cc3ccc(SC)cc3)[nH]c(=O)c2cc1OC,-14.4% [at 57.5 µM] (inactive),
OC(c1cc(-c2cccc(Cl)c2)nc2ccccc12)C1CCCCN1 (centres undefined),,28.2 µM (active)
CCOC(=O)N1CCN(c2ccnc3cc(Cl)ccc23)CC1,-11.6% (inactive),
CCCCCc1ccc(OCCC[n+]2ccccc2)c(CCCCC)c1,,20 µM (active)
CCc1cc[n+](C2=C([O-])c3ccccc3C(=O)/C2=N\S(=O)(=O)c2cccs2)cc1,,17.8 µM (active)
O=C(CN1CCCc2ccccc21)N/N=C/c1ccccc1O,-21.2% (inactive),
Cc1cc(C)c2c(CC(=O)Nc3ccc(Cl)cn3)coc2c1,-4.58% (inactive),
O=C(NNCc1ccccc1)c1ccccc1,-14.6% [at 57.5 µM] (inactive),
Cc1ccc(NC(=O)c2cnc(N3CCN(c4ccccn4)CC3)c3ccccc23)c(Br)c1,,14.1 µM (active)
O=C1CCCC(O)=C1C=NCc1ccccc1,2.46% (inactive),
COc1cc(/C=C(/C#N)C(=O)NCCc2c[nH]c3ccccc23)ccc1OCc1ccccc1F,,25.1 µM (active)
COc1cccc(/C=N/NC(=O)c2cc3c(OC)cccc3[nH]2)c1O,-32.3% [at 57.5 µM] (inactive),
O=c1c2ccccc2sc2c(CO)ccc(NCCN3CCCCC3)c12,,22.4 µM (active)
NC(=S)N1OC[C@@H]2COc3ccc4ccccc4c3[C@@H]21,-27.5% [at 57.5 µM] (inactive),
Cc1cccc(/C=N/NC(=O)c2cccc(Cl)c2)n1,-18.5% (inactive),
O=C(CSc1nnc(-c2ccccc2)o1)Nc1ccccc1F,-3.09% (inactive),
O=C(NCC1CC1)c1ccc2c(c1)S(=O)(=O)c1cc(Cl)ccc1C2=O,-16.3% (inactive),
CC(C)COCc1ccc(O)c2ncccc12,-28.8% (inactive),
Nc1nc(NCCCN2CCOCC2)nc(Nc2cccc(Cl)c2)c1[N+](=O)[O-],-23% (inactive),
Cc1nc2ncnn2c(N2CCN(c3cccc(C(F)(F)F)c3)CC2)c1C,-26.9% (inactive),
Cc1ccc(S(=O)(=O)c2nc(NCc3ccc4c(c3)OCO4)sc2Cl)cc1,-19.2% [at 57.5 µM] (inactive),
CCc1ccc(CNC(=O)C2CCN(c3nnc(C)c4c(C)n(-c5ccc(C)cc5)nc34)CC2)cc1,,20 µM (active)

Structure (SMILES),"activity change, negative = cytotoxicity",Potency
CC(=O)c1ccc(N2CCc3ccccc3C2)c([N+](=O)[O-])c1,-27.8% [at 57.5 µM] (inactive),
Cc1ccc(Nc2c(-c3ccccn3)nc3cc(C)ccn23)cc1,,10 µM (active)
CCOC(=O)N(C)c1c(CC)nc2c(OCc3ccccc3OC)cccn12,-4.2% [at 57.5 µM] (inactive),
Cc1onc(-c2ccccc2)c1C(=O)N/N=C/c1c[nH]c2ccccc12,-15.8% [at 57.5 µM] (inactive),
O=C(CNC(=O)c1ccccc1O)N/N=C/c1cc(Br)ccc1OC(=O)/C=C/c1ccco1,-4.41% (inactive),
CS(=O)(=O)N(CC(O)CON=C1c2ccccc2-c2ccccc21)c1ccc(F)cc1 (centres undefined),-13.4% (inactive),
COc1cccc(NC(=O)/C=C/c2ccc(S(=O)(=O)N3CCOCC3)cc2)c1,-12.2% [at 57.5 µM] (inactive),
CCOc1cc(/C=N/Nc2cc(C)nc(-n3nc(C)cc3C)n2)ccc1O,,3.98 µM (active)
CCC(=O)NC(c1ccc(C)cc1)c1cc([N+](=O)[O-])c2cccnc2c1O (centres undefined),,22.4 µM (active)
Cc1cc(C)c(S(=O)(=O)/N=C2\C=C(Nc3ccc(C(=O)O)cc3)C(=O)c3ccccc32)c(C)c1,,3.16 µM (active)
Cc1nn2c(NCc3ccccn3)c3c(nc2c1-c1ccccc1)CCC3,,11.2 µM (active)
CCN1CCN(C(=S)c2ccc(-c3ccccc3)cc2)CC1,-12% [at 57.5 µM] (inactive),
O=C1/C(=C\c2cc(Cl)c(O)c(Cl)c2)SC(=S)N1Cc1ccccc1,,15.8 µM (active)
O=C(N/N=C/c1ccccc1O)c1cccc(C(F)(F)F)c1,-7.41% (inactive),
O=C(Nc1nc(-c2ccc(S(=O)(=O)N3CCOCC3)cc2)cs1)c1ccccc1,-26.6% (inactive),
CC(C)Nc1nc(NC(C)C)nc(N(C#N)CCOc2ccc(Cl)cc2Cl)n1,-19.4% (inactive),
COc1cc2cc(C(=O)NC(C)c3cccc4ccccc34)c(N)nc2cc1OC (centres undefined),-8.62% (inactive),
CC(O)(c1ccccc1)c1nc(-c2ccncc2)cs1 (centres undefined),-3.76% (inactive),
Cc1cc2sc3ccc(C#CC4(O)CCCCC4)cc3c(=O)c2cc1C,-17.5% [at 57.5 µM] (inactive),
O=C(CN1CCN(C(=O)c2ccc(-c3nc4ccccc4s3)o2)CC1)Nc1ccccc1Cl,,3.55 µM (active)
Cc1c(C(=O)N/N=C/c2c(O)ccc3ccccc23)nnn1-c1nonc1N,-20.6% (inactive),
COC1=C(c2ccccc2)C(=O)c2ccccc2C1=O,-26.8% (inactive),
Cc1c(C(=O)NCc2ccc(C(F)(F)F)cc2)sc(=O)n1Cc1cccc(F)c1,-16.1% [at 57.5 µM] (inactive),
COc1ccc(Cn2c(O)c(/C=N/NC(=O)c3cccnc3)c3ccccc3c2=O)cc1,15.3% [at 57.5 µM] (inactive),
Cc1ccc(NC(=O)CNC(=O)c2cccc(Cl)c2)nc1,-22.1% [at 57.5 µM] (inactive),

Structure (SMILES),"activity change, negative = cytotoxicity",Potency
Cc1cc(C)n(-c2ccc(C(=O)N3CCN(S(=O)(=O)c4cccc(Br)c4)CC3)cc2)n1,-15.9% (inactive),
CN(Cc1ccccc1)C(=O)c1ccc(Nc2nc(C(N)Cc3ccccc3)cs2)nc1 (centres undefined),,14.1 µM (active)
COc1ccc(Nc2oc(COc3ccccc3OC)nc2C#N)cc1,0.396% (inactive),
Cc1ccnc(N2C(=O)c3cccc4c([N+](=O)[O-])ccc(c34)C2=O)c1,4.13% [at 57.5 µM] (inactive),
CC1(S(=O)(=O)O)CC(=O)c2ccccc2C1=O (centres undefined),3.58% [at 57.5 µM] (inactive),
CCn1c2ccccc2c2cc(NC(=O)COC(=O)c3cc(S(=O)(=O)N4CCCCC4)ccc3Cl)ccc21,1.01% (inactive),
Cc1ccc(OCC(O)Cn2c(=N)n(CCN3CCCCC3)c3ccccc32)cc1 (centres undefined),,22.4 µM (active)
CCCC1CCC(c2ccc(C(=O)NN)cc2)CC1 (centres undefined),-2.67% (inactive),
CC1CCCN(S(=O)(=O)c2ccc(C(=O)Nc3nnc(-c4ccccc4Cl)o3)cc2)C1 (centres undefined),-17.5% (inactive),
C[C@@H]1CC=C[C@@H]2[C@H]1C(=O)N(Cc1ccccc1)[C@H]2c1ccccc1Br,-29.3% [at 57.5 µM] (inactive),
CC(C)CC(NC(=O)c1ccc(Cl)cc1)C(=O)OCC(=O)c1ccc2c(c1)NC(=O)CO2 (centres undefined),,28.2 µM (active)
COc1ccc2[nH]c3c(N4CCC(O)(c5cccc(C(F)(F)F)c5)CC4)ncnc3c2c1,,3.16 µM (active)
CC(=O)Nc1ccc(CNc2nc(NC(C)C)nc3cc(-c4ccccc4)sc23)cc1,,25.1 µM (active)
CCC(C)Sc1cc(C(F)(F)F)c(C(=O)Nc2ccc(Cl)cc2)cn1 (centres undefined),-28.6% (inactive),
OC(c1ccccn1)(c1ccccn1)c1ccccn1,-12.8% (inactive),
O=C(CCC(=O)Nc1ccc(Br)cc1)N/N=C/c1ccccc1O,-18.6% (inactive),
CC(Sc1ccc(Cl)cc1)C(=O)NNC(=O)c1ccccc1O (centres undefined),-10% (inactive),
COc1cccc(-c2nc(N3CCN(C)CC3)c3ccccc3n2)c1O,-15.2% (inactive),
N#Cc1ccc(-c2nc3cc(Cl)ccc3c(=O)n2O)cc1,-15.2% (inactive),
O=C(Nc1cccc(C(F)(F)F)c1)Oc1ccc(Cl)c2cccnc12,-21.6% (inactive),
O=C(CCN1C(=O)C2CC=CCC2C1=O)Nc1nc(-c2ccc(F)c(F)c2)cs1 (centres undefined),-16.4% [at 57.5 µM] (inactive),
CC(=O)c1sc(C(C)(C)C)cc1NC(=O)/C=C/C(=O)O,-20% [at 57.5 µM] (inactive),
CCOC(=O)Cn1cc(C(=O)c2ccco2)c2ccccc21,-8.35% (inactive),
COC(=O)Cc1[nH]n(-c2nc3ccccc3s2)c(=O)c1C(C)=Nc1ccc(C)cc1,-25% [at 57.5 µM] (inactive),
COc1ccccc1NC(=O)Nc1nc(CC(=O)N2CCN(c3ccccc3)CC2)cs1,-22% [at 57.5 µM] (inactive),

Structure (SMILES),"activity change, negative = cytotoxicity",Potency
N#Cc1c(Oc2ccc3ccccc3c2)sc(C(=O)c2ccccc2)c1N,-25.3% [at 57.5 µM] (inactive),
CCCC(=O)NC(c1ccc(C(C)C)cc1)c1ccc2cccnc2c1O (centres undefined),-8.49% (inactive),
CCOC(=O)c1c(NC(=O)COC(=O)CNC(=O)c2ccco2)sc(C)c1C,-7.39% (inactive),
CCOc1cc(/C=C2\SC(=N)N(c3nccs3)C2=O)ccc1OCCN1CCOCC1,,25.1 µM (active)
Cc1nc(SCc2ccc(C(=O)O)cc2)nc2c1CCCC2,-2.72% (inactive),
O=C(Nc1ccc(Cl)c(Cl)c1)Nc1nnc(CSc2ccccc2)s1,,2.51 µM (active)
O=C(NC1=CC(=O)c2ccccc2C1=O)c1ccccc1,,14.1 µM (active)
O=C(Nc1ccc(F)cc1)c1sccc1SCc1cccc(C(F)(F)F)c1,-26.1% [at 57.5 µM] (inactive),
CC(C)N(Cc1ccccc1)C(=O)/C=C/c1ccccc1[N+](=O)[O-],-23.4% [at 57.5 µM] (inactive),
C/C(=N\NC(=O)c1ccc(CN2CCc3ccccc3C2)cc1)c1ccccc1O,-15.3% (inactive),
CCc1nc2ccc(C(=O)N(C)Cc3ccccc3)cn2c1N(C)Cc1ccc(OC)cc1,-14.2% [at 57.5 µM] (inactive),
COc1cc([N+](=O)[O-])cc(/C=N/NC(=O)c2ccc(NC(=O)c3ccc(C)cc3)cc2)c1O,,1.78 µM (active)
CCCC(=O)N1CCCC(c2cc(C(=O)Nc3ccccc3)no2)C1 (centres undefined),-12.5% [at 57.5 µM] (inactive),
Cc1ccc(/C=C2\SC(=S)N(CCCC(=O)Nc3cccnc3)C2=O)cc1,,31.6 µM (active)
O=C(/C=C\c1ccco1)Nc1nc(-c2ccc3ccccc3c2)cs1,-19.3% (inactive),
CCn1c2ccccc2c2cc(NC(=O)COC(=O)C3CCC(=O)N3)ccc21 (centres undefined),-15.2% [at 57.5 µM] (inactive),
CCN(CCCn1c(=S)[nH]c2ccc(N3CCOCC3)cc2c1=O)c1ccccc1,-2.36% (inactive),
Cn1c2c(c(=O)[nH]c1=O)C(c1cccc(O)c1)C1=C(N2)c2ccccc2C1=O (centres undefined),,22.4 µM (active)
O=C(N/N=C/c1cc(Cl)ccc1O)c1cccnc1,4.12% (inactive),
O=C(Nc1nc(NC(=O)c2ccco2)n(-c2ccccc2)n1)c1ccccc1,,22.4 µM (active)
Cc1noc2ncnc(N3CCN(c4cccc(Cl)c4)CC3)c12,-18.7% [at 57.5 µM] (inactive),
Cc1ccc(C(=O)CN2C(=O)c3ccccc3S2(=O)=O)cc1,5.17% (inactive),
O=C(NCCc1ccccc1)c1ccc2nccnc2c1,-11.9% (inactive),
CCOCCn1ccc2c(OCC(=O)Nc3ccc(OC)c(OC)c3)cccc2c1=O,-12% (inactive),

# Reference: PubChem BioAssay AID1745850 (National Center for Advancing Translational Sciences (NCATS), 2022)
